# Measured values published in PubChem BioAssay.
# The source made the active and inactive calls.
# Assays:
# [1] = target: Albumin (Bos taurus) (UniProt P02769); test: bovine serum albumin binders on microarray, profiling panel, artefact control for SMM control protein annotation, biochemical, small-molecule microarray, Alexa647 label, 635/667 nm fluorescence (AID 1118); details: BSA-A647 binding, fluorescence 635 nm, higher = more signal;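 note: score merges 667 nm emission intensity and signal-to-noise per printed compound spot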
# Chain of Albumin (Bos taurus) (P02769 whole entry, looked up): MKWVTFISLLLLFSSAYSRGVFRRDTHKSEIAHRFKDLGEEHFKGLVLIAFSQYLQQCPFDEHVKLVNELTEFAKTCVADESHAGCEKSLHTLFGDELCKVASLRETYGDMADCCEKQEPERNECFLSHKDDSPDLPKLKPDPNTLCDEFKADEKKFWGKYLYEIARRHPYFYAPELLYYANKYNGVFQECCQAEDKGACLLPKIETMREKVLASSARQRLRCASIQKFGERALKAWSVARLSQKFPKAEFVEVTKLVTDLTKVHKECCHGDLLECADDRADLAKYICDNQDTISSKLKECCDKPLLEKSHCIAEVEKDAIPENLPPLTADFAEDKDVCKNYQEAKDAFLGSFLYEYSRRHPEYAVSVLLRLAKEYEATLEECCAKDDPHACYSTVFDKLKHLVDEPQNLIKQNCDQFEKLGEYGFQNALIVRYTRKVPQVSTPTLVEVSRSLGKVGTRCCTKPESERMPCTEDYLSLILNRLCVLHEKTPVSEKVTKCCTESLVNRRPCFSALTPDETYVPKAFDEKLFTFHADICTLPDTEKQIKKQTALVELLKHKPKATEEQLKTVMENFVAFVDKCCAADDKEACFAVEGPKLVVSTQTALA
# [2] = small-molecule microarray binders of probe aXIP, primary screen, biochemical, NeuroSMM set, 635/667 nm fluorescence (AID 1119); details: higher = more signal, called active from +8 up or from −8 down;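 note: probe is the protein aXip251-270 applied at 1 µg/mL to compound-printed slides; binding of probe to printed compounds measured as 667 nm fluorescence plus signal to noise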
# [3] = small-molecule binders of probe aNOTCH3, primary screen, biochemical, small-molecule microarray, 635/667 nm fluorescence (AID 1120); details: higher = more signal;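 note: probe is a biotin-tagged antibody raised against NOTCH3 rather than NOTCH3 protein; score merges spot fluorescence near 667 nm with spot signal to noise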
# [4] = small-molecule binders of probe aNOTCH2, primary screen, biochemical, small-molecule microarray, 635/667 nm fluorescence (AID 1121); details: higher = more signal;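 note: score merges feature fluorescence read at 667 nm with its signal to noise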
# [5] = target: Carbonic anhydrase 2 (Homo sapiens) (UniProt P00918); test: CAII small-molecule binders, profiling panel, biochemical, small-molecule microarray, Alexa647-labelled CAII (AID 1122); details: CAII-A647 binding fluorescence, higher = more signal
# [6] = COS7 lysate on small-molecule microarray, probe aHis, 635 nm (AID 1123); details: COS7 cell lysate, fluorescence, higher = more signal;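 note: z-score combines 667nm fluorescence intensity with signal-to-noise per printed compound spot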
# [7] = compound binding in COS7 lysate, probe aLAP1, primary screen, cell lysate, small-molecule microarray (AID 1124); details: probe aLAP1, fluorescence, higher = more signal;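 note: lysate comes from COS7 cells expressing LAP1 and is applied at 0.3 µg/mL; score merges spot fluorescence near 667 nm with signal-to-noise over triplicate slides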
# [8] = test system: Sam68 (KHDRBS1); test: Sam68 small-molecule binders, primary screen, biochemical, small-molecule microarray, 635 nm fluorescence (AID 1125); details: small-molecule microarray binding, higher = more signal;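 note: score merges 667 nm channel intensity with signal to noise over triplicate slides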
# [9] = test system: Chordin-like protein 2 (CHRDL2); test: CHRDL2 small-molecule binders, primary screen, biochemical, small-molecule microarray, 635 nm fluorescence (AID 1126); details: small-molecule microarray binding, fluorescence 635 nm; higher = more signal;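 note: printed compound slides probed with Chrdl2 protein at 4 µg/mL for 1 h at 4 C; score merges 667 nm emission intensity with signal to noise over three replicate slides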
# [10] = target: Concanavalin-A (Canavalia ensiformis) (UniProt P02866); test: ConA small-molecule binders, primary screen, artefact control for SMM control protein annotation, biochemical, small-molecule microarray, Alexa647 label, 635 nm (AID 1127); details: ConA-A647 binding fluorescence, higher = more signal;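 note: z combines 667 nm emission intensity with signal-to-noise across three replicate slides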
# Chain of Concanavalin-A (Canavalia ensiformis) (P02866 whole entry, looked up): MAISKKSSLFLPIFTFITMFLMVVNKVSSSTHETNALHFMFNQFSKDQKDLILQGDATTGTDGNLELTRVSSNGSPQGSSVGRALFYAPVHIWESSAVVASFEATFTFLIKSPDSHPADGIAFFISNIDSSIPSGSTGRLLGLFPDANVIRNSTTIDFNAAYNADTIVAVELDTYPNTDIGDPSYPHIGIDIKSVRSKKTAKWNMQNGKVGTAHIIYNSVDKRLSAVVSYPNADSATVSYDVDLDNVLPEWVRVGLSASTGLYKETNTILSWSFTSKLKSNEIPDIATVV
SMILES,composite z-score [1],composite Z-score [2],composite z-score [3],composite z-score [4],composite z-score [5],composite z-score [6],composite z-score [7],composite z-score [8],composite z-score [9],composite z-score [10]
NCCCCCNC(=O)[C@@H]1C[C@@H]2C(=O)N[C@@H](CCCCN)C(=O)N2[C@@H]1c1cccc(OCCO)c1,0.104,0.416 (inactive),-0.0168,-0.0637,-0.153,0.043,1.55,0.668,1.18,-0.0079
COc1cc(OC)c(C(O)C2C=CC3C(=O)N(c4ccccc4)C(=O)C3N2Nc2ccc(C#N)cc2)cc1Br (stereo not given),1.01,1.5 (inactive),0.334,0.401,0.849,2.49,1.41,1.15,0.355,1.04
COC(=O)[C@@]1(Cc2ccc(OC)cc2)[C@H]2c3cc(C(=O)N(C)C)n(CCc4c[nH]c5ccc(O)cc45)c3C[C@H]2CN1C(=O)c1ccccc1,0.932,0.258 (inactive),0.403,0.357,0.745,2.88,1.27,1.34,0.121,1.17
CCOC(=O)C[C@H]1[C@H](OC(=O)c2ccccc2-c2ccccc2)[C@@H](NC(=O)CC(C)C)c2cc(OCCCO)ccc2N1C(=O)c1ccc2ccccc2n1,0.641,0.675 (inactive),-0.0031,-0.13,0.431,0.578,0.452,0.569,0.224,0.629
C=C[C@@H](COC(C)=O)NS(=O)(=O)c1ccc(Br)cc1,-0.0541,0.486 (inactive),-0.0728,-0.0859,0.28,0.151,-0.0973,0.597,0.0699,0.205
O=C1OC[C@@H](c2ccccc2)N2CC(/C=C/c3ccccc3)=CC12 (stereo not given in full),0.0154,0.142 (inactive),-0.36,-0.189,0.453,-0.428,0.133,-1.57,-0.713,-0.044
CC=CC(O)C1C=CC2C(=O)N(C)C(=O)C2N1N1CCCCC1 (stereo not given),1.01,0.298 (inactive),0.16,0.0701,0.783,2.48,0.466,1.27,-0.0061,0.915
COCCCNC(=O)[C@]1(Cc2ccccc2CN=[N+]=[N-])N=C(c2ccc(OCCCO)cc2)O[C@@H]1c1ccccc1,0.867,-0.337 (inactive),0.289,-0.0633,0.548,1.91,0.785,0.997,-0.474,1
CC(C)(C)OC(=O)CC[C@]1(C(=O)O)N=C(c2ccc(OCCCO)cc2)O[C@H]1c1ccccc1CN=[N+]=[N-],0.472,-0.209 (inactive),0.0165,0.0264,0.917,0.811,0.383,0.0075,-0.237,-0.192
O=C1c2ccccc2[C@](Cc2ccccc2I)(C(=O)NCCN2CCOCC2)[C@H](c2ccc(CO)cc2)N1Cc1ccccc1,0.673,-0.52 (inactive),0.533,-0.0468,0.377,1.28,0.369,1.3,0.286,1.12
COc1ccc(C(O)C2C=CC3C(=O)N(C)C(=O)C3N2N2CCCCC2)cc1 (stereo not given),0.999,0.0811 (inactive),0.272,0.233,0.761,2.14,0.986,1.1,0.248,1.11
O=C1O[C@@H](c2ccccc2)[C@@H](c2ccccc2)N2[C@@H](c3ccccc3OCCO)[C@]3(C(=O)Nc4ccc(C#CC5=CCCCC5)cc43)[C@@H](C(=O)NC[C@H](O)c3ccccc3)[C@H]12,0.402,-0.584 (inactive),0.0522,-0.124,0.211,0.363,0.182,1.28,0.478,1.04
O=C1O[C@@H](c2ccccc2)[C@@H](c2ccccc2)N2[C@@H](c3ccc(O)cc3)[C@]3(C(=O)Nc4ccc(C#CCCO)cc43)[C@@H](C(=O)NC[C@H](O)c3ccccc3)[C@H]12,0.273,1.62 (inactive),-0.158,-0.167,0.724,-0.112,0.102,0.249,-1.39,-0.101
COc1ccc([Si](C)(C)[C@H]2[C@H](CC(=O)N3Cc4ccccc4C[C@H]3CO)O[C@@]3(C(=O)N(Cc4cccc(N5CCCCC5=O)c4)c4ccccc43)[C@@H]2C)cc1,0.26,0.424 (inactive),-0.0044,-0.14,0.498,0.951,0.0263,0.724,1.19,1.05
CCCC[C@@H]1C[C@H]1[C@@H](NC(=O)c1ccccc1)c1ccc(Cl)cc1,-0.413,0.0169 (inactive),-0.414,-0.179,-0.527,0.847,-0.905,-1.35,-2.74,-1.6
COC1(C)CN(Cc2ccccc2Br)[C@H](/C=C/c2ccccc2)[C@H](Cc2ccccc2)O1 (stereo not given in full),-0.403,0.0873 (inactive),-0.236,-0.198,0.0397,0.203,-0.195,-0.435,-0.77,-0.0737
O=C(CS)NCCCCCCNC(=O)[C@H]1C[C@H]2C(=O)N[C@@H](Cc3ccccc3)C(=O)N2[C@H]1c1cccc(OCCO)c1,-0.428,0.131 (inactive),0.605,-0.084,0.684,2.21,0.519,1.29,1.24,0.892

SMILES,composite z-score [1],composite Z-score [2],composite z-score [3],composite z-score [4],composite z-score [5],composite z-score [6],composite z-score [7],composite z-score [8],composite z-score [9],composite z-score [10]
COc1ccc([Si](C)(C)[C@H]2[C@H](CCn3cc(CCO)nn3)O[C@@]3(C(=O)N(Cc4ccc(N5C(=O)c6cccc7cccc5c67)cc4)c4ccccc43)[C@@H]2C)cc1,0.627,-0.777 (inactive),0.0996,-0.14,0.345,1.04,0.303,1.29,0.628,0.962
CC(C)(C)N1CC=CC23O[C@@H]4C=CCOC(=O)[C@@H]4[C@H]2C(=O)N(CCCO)[C@@H]3C1=O (stereo not given in full),-1.37,0.701 (inactive),-0.478,-0.179,0.917,0.216,-0.343,-1.01,-1.64,-1.62
COCCOC(=O)N1C(=O)[C@@]2(c3cc(C#CC4=CCCCC4)ccc31)[C@H](c1ccccc1OCCO)N1[C@H](c3ccccc3)[C@H](c3ccccc3)OC(=O)[C@H]1[C@@H]2C(=O)N1CCc2cc(OC)c(OC)cc2C1,-0.157,0.0781 (inactive),-0.406,-0.255,0.426,0.641,0.379,1.3,0.774,0.856
CCCCN1CC=CC23O[C@@H]4C=CCOC(=O)[C@@H]4[C@H]2C(=O)N(C(C)CO)[C@@H]3C1=O (stereo not given in full),-1.04,-0.527 (inactive),-0.154,-0.118,0.904,-0.819,-0.0435,-1.6,-1.98,-1.33
CO[C@H]1O[C@H](CO)[C@@H](OC(=O)Nc2ccccc2-c2ccccc2)[C@H](OC(=O)Nc2ccc3c(c2)OCO3)[C@@H]1OC(=O)Nc1ccc2c(c1)OCO2,0.508,0.151 (inactive),0.389,-0.0684,0.735,2.47,0.335,1.3,0.517,0.921
COC(=O)[C@@]1(Cc2ccccc2)[C@H]2c3cc(C(=O)N4CCCC4)n(Cc4ccsc4Br)c3C[C@H]2CN1C(=O)c1ccccc1,0.842,-0.314 (inactive),0.485,0.244,0.555,2.45,-0.0293,1.33,-0.265,1.01
CO[C@H]1O[C@H](CO)[C@@H](OC(=O)Nc2ccc(Oc3ccccc3)cc2)[C@H](OC(=O)Nc2ccccc2-c2ccccc2)[C@@H]1OC(=O)Nc1ccccc1-c1ccccc1,0.814,-0.098 (inactive),0.182,0.247,0.482,2.31,1.09,1.32,-0.139,1.14
CN1C2C=C(CCCO)C(C3C(=O)N(C(N)=O)C(=O)C32)C1c1cccs1 (stereo not given),-0.435,-0.394 (inactive),-0.179,0.61,0.409,0.924,-0.212,0.226,1.51,-0.0398
O=C(CS)NCCCCCCNC(=O)[C@@H]1C[C@@H]2C(=O)N3CCC[C@H]3C(=O)N2[C@@H]1c1cccc(OCCO)c1,0.848,-0.19 (inactive),-0.225,0.0063,0.635,2.81,-0.0386,1.3,0.454,1.1
O=C(NC1CC1)[C@@H]1c2ccccc2C(=O)N(Cc2ccccc2)[C@H]1c1ccc(CO)cc1,0.0082,0.081 (inactive),-0.272,-0.127,0.698,2.72,1.36,0.372,-0.346,0.38
COc1ccc([Si](C)(C)[C@@H]2[C@@H](CCn3cc([C@H](O)c4ccccc4)nn3)O[C@]3(C(=O)N(Cc4ccc(N5CCOC5=O)cc4)c4ccccc43)[C@H]2C)cc1,0.579,0.0409 (inactive),0.165,-0.0502,0.0584,0.617,0.664,1.09,1.03,0.853
C=CCOC(=O)[C@@H]1[C@H]2C(=O)O[C@H](c3ccccc3)[C@H](c3ccccc3)N2[C@H](c2ccc(OCCOC(=O)[C@H]3C[C@H]4C(=O)N[C@@H](CCCCN(C)C)C(=O)N4[C@H]3c3cccc(OCCO)c3)cc2)[C@@]12C(=O)Nc1ccc(I)cc12,-0.624,0.204 (inactive),0.194,-0.14,0.507,1.64,0.168,1.25,0.798,1.15
O=C1OCC=C[C@H]2OC34C=CCN(Cn5nnc6ccccc65)C(=O)[C@H]3N(CCCCCCO)C(=O)[C@@H]4[C@@H]12 (stereo not given in full),-1.02,0.648 (inactive),-0.165,-0.126,0.904,0.718,0.79,0.0126,-0.743,-1.01
CN1C(=O)C2C=CC(C(O)Cc3ccccc3)N(N(c3ccccc3)c3ccccc3)C2C1=O (stereo not given),0.829,0.895 (inactive),0.116,-0.0086,0.613,1.02,0.521,0.805,-0.897,0.325
COC(=O)[C@@]1(Cc2ccccc2)[C@H]2c3cc(C(=O)N4CCCC4)n(Cc4cc(F)cc5c4OCOC5)c3C[C@H]2CN1C(=O)c1ccccc1,1.11,0.143 (inactive),0.218,0.163,0.553,2.57,0.141,0.797,-0.233,0.511
COc1cc(CO)cc(I)c1O[C@H]1C=C(C(=O)NCCO)C[C@@H](N(Cc2ccc(F)cc2)C(=O)C2CCCO2)[C@@H]1O (stereo not given in full),-0.53,-0.77 (inactive),-0.154,-0.0781,-0.124,-0.248,-0.144,0.0803,0.325,-0.422
